The values below come from PubChem BioAssay (NCATS).

“And” between values parts separate entries of the source, which are not always exact repeats. Equal entries are not always repeated. Records with an inconclusive call do not appear. The source made the active and inactive calls. Unless noted, calls follow the shape of the dose curve; as a rule, active = well fitted curve in the direction sought with a large enough effect; inconclusive = small, poorly fitted or top-dose-only effect, or another doubt; inactive = no such curve, though single readings can be large; an effect the other way counts as inactive or inconclusive.

Test [1] can be described thus: qHTS drug screen for cell cycle checkpoint inhibitors in PARPi-resistant BRCA-mutant ovarian cancer cell lines. (AID 1963452; calls by dose curve; also: potency is read from the fitted curve at half-maximal effect). To be noted: PEO1/OlaR viability, CellTiter-Glo luminescence, 96 h; for Z-AUC: stronger effect = lower value. The gist of the method:
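PEO1, PEO4 and PEO1/OlaR ovarian cancer cells, 600 per well, exposed 96 h at 37C to a dilution series. Viability read by CellTiter-Glo luminescence, normalized to DMSO and empty wells; activity summarized as Z-AUC.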
(qHTS replaces the single test concentration by a dilution series.)

The nature of test [2]: Dual reporter qHTS for agonist of Pregnane X Receptor (hPXR) against the NCATS DSHEA and TCM libraries: Fluorescence readout (AID 1920058). Also: 0% is about no effect. Particulars: PXR dual reporter cells; series mostly up to 40 µM. Put shortly:
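Fluorescence read-out for cell viability: CellTiter-Fluor, 1 h at 37 °C, Ex/Em 405/540 nm. This followed ~24 h treatment of hPXR-Luc HepG2 cells with substances in agonist mode.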

For test [3], the target named is Nuclear receptor subfamily 1 group I member 2 (Homo sapiens) (UniProt O75469). The test is described as follows: Dual reporter qHTS for antagonist of Pregnane X Receptor (hPXR) against the NCATS DSHEA and TCM libraries: Luminescence Readout (AID 1920060). Also: 0% is about no effect. To be noted: hPXR dual reporter cells, luciferase luminescence, antagonist mode; series mostly up to 40 µM. The gist of the method:
(§1)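 Antagonist mode: rifampicin 2 uM final co-added with compounds to hPXR-LucHepG2 cells for 24 h at 37C. Viability by CellTiter-Fluor, Ex/Em 405/540 nm, 1 h; reporter by ONE-Glo luminescence.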

A short description of test [4]: Dual reporter qHTS for antagonist of Pregnane X Receptor (hPXR) against the NCATS DSHEA and TCM libraries: Fluorescence Readout (AID 1920061). Also: 0% is about no effect. Particulars: PXR dual reporter cells, antagonist mode; series mostly up to 40 µM. Put shortly:
as §1

The subject of another test is 7G8. As to the kind of experiment: qHTS profiling for inhibitors of Plasmodium falciparum proliferation (AID 504749). Also: nearly all actives have a fitted effect of over 60% in size. Also: potency is read from the fitted curve at half-maximal effect.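 As to activity, negative = inhibition: 0% = DMSO vehicle and full inhibition = artemisinin control.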 To be noted: P. falciparum in erythrocytes, SYBR Green DNA, 72 h; series mostly up to 28.7 µM. The gist of the method:
(§2)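 In a 72 h erythrocytic culture (37 C, humidified, 5% CO2) at 2.5% hematocrit and 0.3% starting parasitemia, compounds were tested; SYBR Green I in detergent lysis buffer stained parasite DNA overnight.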

For another test, the system named is CP192. Described as above. To be noted: P. falciparum in erythrocytes, SYBR Green DNA, 72 h; series mostly up to 28.7 µM. Put shortly:
as §2

The next test has as its system CP194. The test is described as above. To be noted: P. falciparum in erythrocytes, SYBR Green DNA, 72 h; series mostly up to 28.7 µM. Put shortly:
as §2

Another test deals with CP201. The test is described as above. To be noted: P. falciparum in erythrocytes, SYBR Green DNA, 72 h; series mostly up to 28.7 µM. The gist of the method:
as §2

A further test relates to CP211. Described as above. To be noted: P. falciparum in erythrocytes, SYBR Green DNA, 72 h; series mostly up to 28.7 µM. Put shortly:
as §2

For test [5], the target named is Nuclear receptor subfamily 1 group I member 2 (Homo sapiens) (UniProt O75469). The test is described as follows: Dual reporter qHTS for agonist of Pregnane X Receptor (hPXR) against the NCATS DSHEA and TCM libraries: Luminescence readout (AID 1920059). Also: 0% is about no effect. To be noted: hPXR dual reporter cells, luciferase luminescence agonist; series mostly up to 40 µM. The gist of the method: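 Luminescent PXR reporter read (ONE-Glo) after a CellTiter-Fluor viability read, following 24 h, 37C treatment of HepG2 cells stably carrying hPXR-Luc.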
Nuclear receptor subfamily 1 group I member 2 (Homo sapiens), sequence (O75469 whole entry, looked up): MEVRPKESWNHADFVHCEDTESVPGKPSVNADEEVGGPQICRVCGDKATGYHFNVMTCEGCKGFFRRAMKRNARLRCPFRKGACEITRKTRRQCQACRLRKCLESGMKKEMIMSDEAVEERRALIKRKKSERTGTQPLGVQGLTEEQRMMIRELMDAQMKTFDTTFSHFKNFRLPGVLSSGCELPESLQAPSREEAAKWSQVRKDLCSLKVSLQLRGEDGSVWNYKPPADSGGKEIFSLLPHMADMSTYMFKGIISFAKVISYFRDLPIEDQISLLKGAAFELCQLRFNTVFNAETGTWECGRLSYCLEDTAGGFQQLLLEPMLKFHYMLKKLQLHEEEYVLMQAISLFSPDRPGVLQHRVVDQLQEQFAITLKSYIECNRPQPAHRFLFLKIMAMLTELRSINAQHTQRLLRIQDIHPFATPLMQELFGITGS

Test [6] is described as follows: qHTS profiling for inhibitors of Plasmodium falciparum proliferation (AID 504749). Also: potency is read from the fitted curve at half-maximal effect.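 As to activity, negative = inhibition: 0% = DMSO vehicle and full inhibition = artemisinin control.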 As to all read-outs here: nearly all actives have a fitted effect of over 60% in size. To be noted: P. falciparum in erythrocytes, SYBR Green DNA, 72 h; for activity, negative = inhibition: at 28.7 µM (top of the series). The gist of the method:
as §2

For a further test, the system named is 3D7. Described as above. To be noted: P. falciparum in erythrocytes, SYBR Green DNA, 72 h; series mostly up to 28.7 µM. Put shortly:
as §2

The test system of another test is AA1029. The description is as above. To be noted: P. falciparum in erythrocytes, SYBR Green DNA, 72 h; series mostly up to 28.7 µM. The gist of the method:
as §2

The test system of the next test is AS120. The test is described as above. To be noted: P. falciparum in erythrocytes, SYBR Green DNA, 72 h; series mostly up to 28.7 µM. Put shortly:
as §2

The test system of another test is ATS189. The description is as above. To be noted: P. falciparum in erythrocytes, SYBR Green DNA, 72 h; series mostly up to 28.7 µM. The gist of the method: as §2
The next test concerns ATS95. The test is described as above. To be noted: P. falciparum in erythrocytes, SYBR Green DNA, 72 h; series mostly up to 28.7 µM. The gist of the method:
as §2

For the next test, the system named is C2A. The test is described as above. Particulars: P. falciparum in erythrocytes, SYBR Green DNA, 72 h; series mostly up to 28.7 µM. Put shortly: as §2
A further test concerns CP185. The description is as above. To be noted: P. falciparum in erythrocytes, SYBR Green DNA, 72 h; series mostly up to 28.7 µM. Put shortly:
as §2

In the next test the test system is CP191. Described as above. To be noted: P. falciparum in erythrocytes, SYBR Green DNA, 72 h; series mostly up to 28.7 µM. Put shortly:
as §2

The subject of another test is CP203. Described as above. To be noted: P. falciparum in erythrocytes, SYBR Green DNA, 72 h; series mostly up to 28.7 µM. The gist of the method:
as §2

The mark [7] stands for this setting: measured here: PEO1 parental Z-AUC.

Consider `Cc1nnc(C(C)C)n1C1CC2CCC(C1)N2CC[C@H](NC(=O)C1CCC(F)(F)CC1)c1ccccc1` (stereo partly specified), for which the Z-AUC in test [1] is 1.09 (inactive) and 0.404 (inactive); in test [1] (setting [7]), 1.65 and 0.521; in test [1] (measured here: PEO4 Z-AUC) it was 1.24 and 0.375.
Take `CN(C)C/C=C/C(=O)Nc1ccc(C(=O)Nc2cccc(Nc3ncc(Cl)c(-c4c[nH]c5ccccc45)n3)c2)cc1`: the Z-AUC in test [1] was -2.19 (inactive); in test [1] (setting [7]), -3.23; in test [1] (measured here: PEO4 Z-AUC) it was -2.66.
As to `CC1=C(/C=C/C(C)=C/C=C/C(C)=C/CO)C(C)(C)CCC1`, the compound was classed as inactive in test [2], in test [3] and in [4]. Moreover, the Potency in the test with 7G8 is 10 µM (active). The Potency result in the test with CP192, with CP194, in the test on CP201 and in the test with CP211 was “inactive” throughout.
As to `C[C@H](CCC(=O)O)[C@H]1CC[C@H]2[C@@H]3[C@H](O)C[C@@H]4C[C@H](O)CC[C@]4(C)[C@H]3CC[C@]12C`, the Z-AUC in [1] is 1.79 (inactive); in test [1] (setting [7]), 0.809; in test [1] (measured here: PEO4 Z-AUC), 0.917.
For `COc1cc(N2CCC(N(C)C)CC2)ccc1Nc1ncc(Cl)c(Nc2ccccc2P(C)(C)=O)n1`, the Potency in [1] is 436 nM (active). Also, the Z-AUC in test [1] (setting [7]) was -1.75; in test [1] (measured here: PEO4 Z-AUC), -1.64.
In the case of `CC1=CCC(C(C)(C)O)CC1` (stereo unspecified), the compound was classed as inactive in test [2], in [5], in test [3] and in test [4]. Also, the activity, negative = inhibition was 7.42% (inactive) in [6] (parasite line A) and 12.4% (inactive) in test [6] (parasite line B). The Potency result in the test with 3D7, with 7G8, in the test with AA1029, with AS120, in the test with ATS189 and in the test with ATS95 was “inactive” throughout. Besides, the Potency entry with C2A, in the test on CP185, in the test with CP191, in the test with CP192, with CP194 and in the test with CP201 was “inactive” throughout. Besides, the Potency entry in the test with CP211 is “inactive”.
In the case of `CC(C)C(=O)OCC(=O)[C@@]12O[C@H](C3CCCCC3)O[C@@H]1C[C@H]1[C@@H]3CCC4=CC(=O)C=C[C@]4(C)[C@H]3[C@@H](O)C[C@@]12C`, the Z-AUC in test [1] was -0.223 (inactive); in test [1] (setting [7]) it was 0.238; in [1] (measured here: PEO4 Z-AUC), -0.69.
For the compound `C[C@@H]1CCN(C(=O)CC#N)C[C@@H]1N(C)c1ncnc2[nH]ccc12`, the Z-AUC was 1.14 (inactive) in test [1], 0.765 in test [1] (setting [7]) and 1.24 in test [1] (measured here: PEO4 Z-AUC).
On to `Oc1cc(O)c2c(c1)OC(c1ccc(O)c(O)c1)C(O)C2` (stereo unspecified), for which the compound was called inactive in [2], in test [5] and in [4]. In addition, the results for the activity, negative = inhibition in test [6] (parasite line A) and in test [6] (parasite line B) were -12.6% (inactive) and -13.8% (inactive), respectively. For the same compound, the Potency entry with 3D7, with 7G8, in the test with AA1029, with AS120, with ATS189 and with ATS95 was “inactive” in each case. Also, the Potency result with C2A, in the test with CP185, in the test on CP191, with CP192, in the test with CP194 and in the test on CP201 was “inactive” each time. Moreover, the Potency entry in the test on CP203 and in the test on CP211 was “inactive” throughout.
For the compound `Cc1ccc(C(=O)Nc2ccc(Oc3cc4cnn(C)c4cc3-c3cn[nH]c3)c(F)c2)c(=O)n1-c1ccc(F)cc1`, the figures for the Z-AUC in [1], in test [1] (setting [7]) and in test [1] (measured here: PEO4 Z-AUC) were -0.0237 (inactive), 0.144 and -0.211, respectively.
For `CCN(c1cc(C#CCN2CCOCC2)cc(C(=O)NCc2c(C)cc(C)[nH]c2=O)c1C)C1CCC(N(C)CCOC)CC1` (stereo unspecified), the Z-AUC was 0.159 (inactive) in [1], 1.88 in test [1] (setting [7]) and 1.36 in test [1] (measured here: PEO4 Z-AUC).
For `Cc1cccc(-c2[nH]c(CNc3ccccc3F)nc2-c2ccc3ncnn3c2)n1`, in that order: -0.298 (inactive), 0.223 and -0.0692.
With `CN1C(=O)N[C@@H](Cc2c[nH]c3c(Cl)cccc23)C1=O`, the Z-AUC is -0.9 (inactive) in test [1], -0.75 in [1] (setting [7]) and -0.721 in [1] (measured here: PEO4 Z-AUC).
`O=C(O)c1ccc(CCCc2ccc(OCCc3ccc(F)cc3)cc2)o1`: the results for the Z-AUC in [1], in [1] (setting [7]) and in test [1] (measured here: PEO4 Z-AUC) were 0.294 (inactive), 0.863 and 0.926, respectively.
As to `Cc1ccccc1OCC(O)CNCCOc1ccc(C(N)=O)cc1` (stereo unspecified), the figures for the activity, negative = inhibition in test [6] (parasite line A) and in test [6] (parasite line B) were 11.2% (inactive) and 8.46% (inactive), respectively. For the same compound, the Potency entry with 3D7, in the test on 7G8, in the test on AA1029, in the test on AS120, with ATS189 and in the test on ATS95 was “inactive” throughout. The Potency entry in the test with C2A, in the test with CP185, with CP191, in the test on CP192, in the test on CP194 and in the test on CP201 was “inactive” in each case. Moreover, the Potency result in the test on CP203 and with CP211 was “inactive” each time.
As for `C[C@@H]1CCC2[C@@H](C)[C@@H](O)O[C@@H]3O[C@@]4(C)CC[C@@H]1[C@@]23OO4` (stereo partly specified), the Potency in [6] (parasite line A) was 1.4 nM (active); in test [6] (parasite line B), 1.8 nM (active); with 3D7 it was 3.5 nM (active); in the test on 7G8, 0.0008 µM (active); in the test with AA1029 it was 2.2 nM (active); in the test with AS120, 1.6 nM (active). The Potency is 2.2 nM (active) with ATS189; 2.2 nM (active) in the test on ATS95; 2.2 nM (active) with C2A; 2.5 nM (active) in the test with CP185; 3.2 nM (active) with CP191; 4.3 nM (active) in the test on CP192. Further, the Potency is 6 nM (active) with CP194, 10.7 nM (active) with CP201, 3.4 nM (active) in the test on CP203 and 5.4 nM (active) with CP211.
